From PubChem BioAssay AID652010 (The Scripps Research Institute Molecular Screening Center, 2013)
Screen size: about 370,000 compounds; about 4,100 (1.1%) were called active. Shown is part of a subset that was picked to be rich in actives. A number with no mark means an inactive call.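 Rule for the calls: active = inhibition above the mean over all tested compounds plus 3 SD (cut at about 3.6% in these data); inactive = the rest.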

Assay: relief of DAX-1 repression of SF-1 activity – cell-based, luminescence, SF-1 (NR5A1), full-length DAX-1, primary screen (AID 652010);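 note: 0% = DAX-1 cells with DMSO and 100% = cells lacking DAX-1 with DMSO; higher inhibition means more luminescence from relief of DAX-1 repression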
Conditions: HEK293T StAR-luciferase reporter, SF-1/DAX-1 repression relief; at 6.8 µM; active compounds read high

| Compound | inhibition |
| --- | --- |
| CC(=NNC(N)=O)c1ccc(Cl)c(-n2cccc2)c1 | -0.18% |
| CCc1ccc(-c2nnn(Cc3nc4ccccc4s3)n2)cc1 | -0.22% |
| NS(=O)(=O)c1cc(C(=O)NCCOc2ccccc2)c(Cl)cc1Cl | 0.12% |
| CNc1ccc([N+](=O)[O-])cc1C(=O)O | 0.42% |
| CCn1c(SCC(=O)NCC2CCCO2)nc2ccccc21 (stereo not drawn) | 0.35% |
| CC(C)(C)OC(=O)NCc1cc(F)ccc1/C=C/S(=O)(=O)NCCc1ccccc1 | -0.93% |
| O=C(NCc1ccco1)c1nn2cccnc2c1Cl | 0.65% |
| CC(=O)c1ccc(NC(=O)c2sc3nc4n(c(=O)c3c2C)CCCCC4)cc1 | 4% (active) |
| COc1ccc2cc(C(=O)C3CCCN(C(=O)c4sc(C)nc4C)C3)ccc2c1 (stereo not drawn) | 0.57% |
| O=C(Nc1cccc(Cl)c1Cl)c1ccccc1NC(=O)C1CC=CCC1C(=O)O (stereo not drawn) | 1.73% |
| CCOc1cc(C(=S)N2CCOCC2)ccc1OS(=O)(=O)c1ccc(Br)cc1 | 0.06% |
| CC(C)c1cccc(-c2csc(C(O)c3ccccc3)n2)c1 (stereo not drawn) | 0.06% |
| Cc1cccc(NC(=O)c2cc3c(C)nn(-c4ccccc4)c3s2)c1 | -0.95% |
| CC1CCN(c2ccc(-c3ccc(NC(=O)c4ccco4)cc3)nn2)CC1 | 2.92% |
| COc1ccc(C(=O)COC(=O)C(O)c2ccccc2)c(OC)c1 (stereo not drawn) | 3.84% (active) |
| CC(=NNC(N)=O)C1CC2CCC1CC2 (stereo not drawn) | 1.47% |
| CCOC(=O)[C@]12CCCC=C1N(Cc1ccc(OC)cc1)C(=O)[C@@H]2CC(=O)N1CCOCC1 | 0.04% |
| COc1ccc(CNC(=O)c2cc(C(=O)C3CC3)c[nH]2)cc1 | -2.24% |
| N#Cc1ccc(CSc2nnc3ccccn23)cc1 | -0.37% |
| CNCC(O)c1ccc(O)c(O)c1 (stereo not drawn) | 5.84% (active) |

| Compound | inhibition |
| --- | --- |
| Clc1ccccc1-c1cc(COc2ccc3ccccc3c2)no1 | 0.4% |
| O=C(c1ccc(Cl)c(S(=O)(=O)N2CCCCC2)c1)N1CCCCCC1 | -3.11% |
| C=CCN1C(=O)[C@@H](CC(=O)NCCCCc2ccccc2)[C@]2(C(=O)OCC)CCCCC/C=C/12 | -0.85% |
| CC(CNC(=O)c1ccc(N)cc1)NC(=O)c1ccc(N)cc1 (stereo not drawn) | 0.06% |
| CN1CCN(CCNC(=O)Nc2ccccc2[N+](=O)[O-])CC1 | -0.08% |
| O=C(c1cc2sccc2n1Cc1ccc(F)cc1)N1CCc2ccccc21 | -0.14% |
| O=C(CCc1nnc2ccc(NCc3ccco3)nn12)Nc1cc(F)ccc1F | 1.27% |
| CN(C)c1ccc(NC(=O)CSc2n[nH]c(-c3ccco3)n2)cc1 | -1.06% |
| Cc1ccccc1OCC(=O)Nc1ccc2c(c1)ncn2C | 4.8% (active) |
| CCOc1ccccc1C(=O)N1CCC[C@@H]1C(=O)N1CCC[C@H]1C(=O)NCc1ccccc1 | 0.55% |
| CCN(CC(=O)Nc1c(F)cccc1F)C(=O)c1cnc(C)cn1 | 4.81% (active) |
| O=C(NC1CCCC1)C1CSCCS(=O)(=O)N1Cc1ccccc1 (stereo not drawn) | 0.54% |
| C=CCN(C(=O)[C@@H](CCCC)[C@@H](O)c1ccc(Cl)cc1)c1ccccc1 | -2.07% |
| C=CCN=C1NC(c2ccccc2)C(C(=O)OC)=C(C)N1Cc1ccc(C(F)(F)F)cc1 (stereo not drawn) | -0.62% |
| CCN(CC)S(=O)(=O)c1cccc(NC(=O)c2ccc(S(=O)(=O)N3CCCC3)cc2)c1 | -3.89% |
| Cc1nn(Cc2ccc(Cl)c(Cl)c2)c(C)c1NC(=O)c1cc(C2CC2)on1 | -1.2% |
| CC(NC(=O)COC(=O)CCC(=O)c1ccc(Cl)cc1)c1ccccc1 (stereo not drawn) | -0.89% |
| COc1ccc(/C=C/C(=O)Nc2ccc(C34CC5CC(CC(O)(C5)C3)C4)cc2)cc1OC | 8.95% (active) |
| CCC(CC)c1nnc(NC(=O)C2CCN(C(=O)c3ccco3)CC2)s1 | 0.37% |
| Cc1ccc(Cn2cc(CN3[C@@H](C)COc4cc(Br)ccc4S3(=O)=O)nn2)cc1 | -0.52% |

| Compound | inhibition |
| --- | --- |
| CCOc1ccc(N(CC(=O)Nc2c(C)n(C)n(-c3ccccc3)c2=O)S(=O)(=O)c2ccc(Cl)s2)cc1 | -1.26% |
| Cc1ccc(OCC(=O)Oc2ccccc2[N+](=O)[O-])cc1 | 0.05% |
| O=C(CSc1nnc(CNC(=O)c2ccc(F)cc2)o1)Nc1ccc2c(c1)OCO2 | -1.07% |
| Nc1c(C(=O)Nc2ccc3c(c2)OCCO3)nnn1Cc1ccccc1 | 11.8% (active) |
| CCc1ccc(Oc2coc3cc(O)ccc3c2=O)cc1 | 0.76% |
| Cc1ccc2nc(C)c3c(c2c1)N(c1ccccc1)CC3 | -0.54% |
| Cc1ccnc(NC(=O)CCNS(=O)(=O)c2ccc(C)c(C)c2)c1 | 16.4% (active) |
| FC(F)(F)Oc1ccc(-c2cn3cccnc3n2)cc1 | 1.35% |
| CC(=O)c1ccc(NC(=O)c2cc(-c3cccs3)on2)cc1 | 0.84% |
| Fc1ccccc1-c1cc2cc3c(cc2cn1)OCO3 | 1.9% |
| S=C(Nc1ccc(Cl)cc1Cl)N1CCCC1 | 2.27% |
| COC(=O)c1cccc(Cn2ccc3ccc(-c4ccc5ccn(C(=O)c6ccccc6C)c5c4)cc32)c1 | -1.7% |
| O=C(CSc1nnc(-c2ccccc2)n1Cc1ccco1)Nc1ccccc1-c1ccccc1 | -1.32% |
| Clc1ccc(C(Cn2ccnc2)OCc2ccsc2Cl)c(Cl)c1 (stereo not drawn) | -1.62% |
| O=C(O)C1CC=CCC1C(=O)NCCc1ccccc1 (stereo not drawn) | -0.12% |
| O=C(CSc1nc2sc3c(c2c(=O)n1-c1ccccc1)CCCC3)NN=Cc1ccc(OCc2ccccc2)cc1 | 0.1% |
| COC(=O)Nc1nc2ccc(C(=O)C3CC3)cc2[nH]1 | 7.48% (active) |
| CCc1ccc(NC2Nc3cc(C)nn3S2)cc1 (stereo not drawn) | 4.78% (active) |
